Hits are enriched below; roughly 19% of the tested compounds scored in any of these assays.
TDP1 cell CPT: DT40-hTDP1 cell growth loss with CPT; AID 686979; Potency, µM (series often up to 46.2 µM), for inactives: top-dose activity change, negative = growth inhibition, usual class: inhibitors; 12% of 420,000 active; chicken DT40 Tdp1-/-;hTDP1 cells + 20 nM CPT, ATP luminescence, 48 h; note: nearly all actives have a fitted effect of over 55% in size
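Chicken DT40 Tdp1-/- cells stably complemented with human TDP1 were seeded at 400 cells/well in medium containing 20 nM camptothecin, exposed to pin-transferred compounds, and grown at 37 °C for at least 48 hr. Viability was read as ATP luminescence.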
HT1080-NT tox: kills 2HG-producing HT-1080-NT fibrosarcoma cells. AID 686970. Potency, µM (doses to about 46.1 µM), for inactives: at the top dose activity, negative = less viability, actives largely listed as cytotoxic. HT-1080-NT fibrosarcoma viability, CellTiter-Glo ATP luminescence, 48 h. 1.6% of 360,000 active;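 note: NT is the 2HG producing partner of a matched IDH1 knockdown line; 0% = DMSO-treated cells and -100% = media-only wells without cells; nearly all actives have a fitted effect of over 55% in size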
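Fibrosarcoma NT cells, 750 per well in 5% FBS RPMI, were exposed to compound for 48 hours. Viability: CellTiter-Glo luminescence.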
HT1080 IDH1KD tx: kills HT-1080 cells with IDH1 knockdown. HT-1080 IDH1 knockdown viability, ATP luminescence, 48 h. Potency, µM (doses to about 46.1 µM), for the others: at the highest dose activity, negative = toxicity, actives largely listed as cytotoxic. 2% of 360,000 active;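 note: 0% = DMSO wells and -100% = cell-free medium wells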
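% activity derives from luminescence (CellTiter-Glo), normalised to DMSO and no-cell wells. HT-1080-IDH1KD cells, 750/well, had 48 h compound exposure at 37 °C.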
KB-3-1 tox: KB-3-1 parental cell cytotoxicity | KB-3-1 viability, CellTiter-Glo ATP luminescence, 72 h | Potency, µM (titrated, usually from 46.1 µM), actives largely listed as cytotoxic | 1.4% of 400,000 active | AID 1347075; note: nearly all actives have a fitted effect of over 60% in size
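Multi-concentration cytotoxicity screen in KB-3-1 cells grown in DMEM lacking phenol red with 10% FBS. After 72 h at 37 °C with compound, ATP-dependent luminescence was recorded.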
TDP1 cell noCPT: qHTS for Inhibitors of human tyrosyl-DNA phosphodiesterase 1 (TDP1): qHTS in cells in absence of CPT; DT40 Tdp1-/- hTDP1 cells, no CPT, ATP luminescence, 48 h; Potency, µM (series often up to 46.2 µM), for the others: top-dose activity change, negative = growth inhibition, most hits filed as inhibitors; 15% of 420,000 active; AID 686978, 2013; note: nearly all actives have a fitted effect of over 55% in size
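Seeded 400 DT40-hTDP1 cells/well (vehicle DMSO, no 20 nM CPT); pinned compounds; ≥48 hr at 37 °C; CellTiter-Glo luminescence as viability measure.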
KB-V1 cytotox: kills drug-selected multidrug resistant KB-V1 cells. KB-V1 MDR cells viability, CellTiter-Glo, 72 h. Potency, µM (series often up to 46.1 µM), usual class: cytotoxic. 3.4% of 400,000 active. AID 1347076; note: nearly all actives have a fitted effect of over 60% in size
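Luminescent ATP read-out (CellTiter-Glo, 10 min) measures survival of drug-selected KB-V1 MDR cells after 72 h, 37 degrees C compound exposure. Medium: phenol-red-free DMEM, 10% FBS. Values from fitted concentration-response curves.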
* marks the source's active call; other numbers are inactive results; i = inactive; ? = inconclusive; · = no result given; [ ] = remark or other dose. Calls come from the whole dose curve; as a rule, active = well fitted curve in the direction sought with a large enough effect; inconclusive = small, poorly fitted or top-dose-only effect, or another doubt; inactive = no such curve, though single readings can be large; an effect the other way counts as inactive or inconclusive. Unless noted, % is set by controls: 0 for no effect and ±100 for the full control effect; potency is the fitted concentration of half-maximal effect.

SMILES	TDP1 cell CPT	HT1080-NT tox	HT1080 IDH1KD tx	KB-3-1 tox	TDP1 cell noCPT	KB-V1 cytotox
C[C@H](CO)N1C[C@H](C)[C@@H](CN(C)C(=O)NC2CCCCC2)Oc2c(NC(=O)c3ccncc3)cccc2C1=O	5.3%	9.0%	14.6%	i	-4.6%	i
O=C(Nc1ccc(N2CCN(C(=O)c3cccs3)CC2)cc1)c1cccc(F)c1	16.4µM*	-28.8%	?	18.4µM*	20.6µM*	?
Cc1ccc(S(=O)(=O)N2CCCCC2)cc1NC(=O)COC(=O)c1cccn1C	?	-13.5%	-1.0%	i	?	i
C=C(C)c1cccc(C(C)(C)NC(=O)NC2CCN(Cc3ccccc3)CC2)c1	?	-2.6%	0.0%	i	18.4µM*	i
COCCCNc1nc2nonc2nc1N(C)CC1CCCN1C (stereo not given)	-16.6%	-3.6%	-7.3%	i	-6.5%	i
CC(=O)c1ccc(N2CCN(c3ncnc4c3c(-c3ccccc3)cn4-c3ccc(C)c(Cl)c3)CC2)cc1	-1.9%	·	·	·	8.6%	·
Cc1ccccc1NC(=O)c1c(C)nc(SCC(=O)OCc2ccccc2)c(C#N)c1-c1ccc(F)cc1	?	1.2%	-2.8%	i	14.6µM*	i
CC(=O)N1CCOc2ccc(S(=O)(=O)N3CC(C)CC(C)C3)cc21 (stereo not given)	-17.0%	-5.6%	-0.2%	i	24.4%	i
CN(C)CCCNc1c2ccccc2nc2ccccc12	2.91µM*	4.11µM*	5.17µM*	1.64µM*	2.59µM*	11.6µM*
Cc1ccccc1NCc1nc2ccccc2n1CCOc1ccccc1	?	·	·	14.6µM*	?	?
O=C(NC1CCCCC1)c1cccc2c1C(=O)c1ccc(N3CCC(Cc4ccccc4)CC3)cc1S2(=O)=O	?	10.2%	8.1%	i	-26.1%	i
Cc1cc(C)c(NC(=O)CN2C(=O)NC3(CCCc4ccccc43)C2=O)c(Cl)c1 (stereo not given)	?	-0.7%	-2.9%	i	18.4µM*	i
Cn1c(SCC(=O)N2CCN(c3ccccc3)CC2)nnc1-c1ccccc1	-7.8%	-5.5%	-13.9%	i	-15.6%	?
Cn1ccc2c(OCC(=O)NCc3ccccc3)cccc2c1=O	?	·	·	i	?	i
CC1=C(C(=O)Nc2ccccc2)C(c2cccc(Cl)c2)n2nc(SCC(=O)c3ccc(C)cc3)nc2N1 (stereo not given)	-1.0%	·	·	i	-6.9%	i
Cc1ccccc1OCCN(C#N)c1nc(N(C)C)nc(N(C)C)n1	?	-0.1%	-15.0%	i	16.4µM*	?
Cc1ccc(Cn2c(C(=O)O)c(CNCc3ccc(C)o3)c3ccc(C)cc32)cc1	?	·	·	i	?	i
Cc1cccc(C(=O)O[C@@H]2[C@H](Cc3ccccc3)NS(=O)(=O)[C@H]3C[C@@H]4C=C[C@]23O4)c1	?	16.0%	8.6%	?	23.1µM*	i
Cc1cccc(N2CCN(C(=O)C3CCN(S(=O)(=O)c4cccnc4)CC3)CC2)c1C	18.4µM*	9.5%	0.8%	i	16.4µM*	i
O=C(NCCCn1ccnc1)c1cc2nc(-c3ccc(Br)cc3)cc(C(F)(F)F)n2n1	?	23.1µM*	?	i	?	i
CCc1nc2c(OCCOc3ccc(F)cc3)cccn2c1N(C)C(=O)c1cccs1	18.4µM*	1.9%	-1.1%	i	10.3µM*	i
COc1ccccc1-c1cc(SC)c(C#N)c(=O)o1	3.66µM*	1.5%	0.4%	i	5.8µM*	i
CN(C)c1ccc(S(=O)(=O)N2CCCCC2)cc1NC(=O)CN1C(=O)NC2(CCCC2)C1=O	-2.0%	0.3%	0.9%	i	6.8%	i
COc1ccc(-c2csc(NC(=O)CSCc3c(C)noc3C)n2)cc1OC	?	-2.2%	-11.0%	·	9.2µM*	·
CCN(CC)c1ccc(C2=NNC(=O)CC2C)cc1[N+](=O)[O-] (stereo not given)	-18.0%	8.0%[9.24 µM]	?	0.206µM*	?	?
COc1ccc(NC(=O)c2cc(S(=O)(=O)N3CCCCC3)c[nH]2)cc1	2.9%	2.2%	-10.7%	i	-7.8%	i
Cc1cc(C)c(-n2c(SCC(=O)N3CCOCC3)n[nH]c2=O)c(C)c1	-5.0%	-0.6%	-0.6%	i	13.0%	i
CCc1ccc2nc(N3CCN(C(=O)C(C)(C)C)CC3)sc2c1	?	-3.8%	5.7%	i	18.4µM*	?

Bioassay records deposited in PubChem by National Center for Advancing Translational Sciences (NCATS).
